Values joined by “and” are separate entries in the source; they are usually repeats but may differ in a detail not shown here. Identical values can stand only once. Hit rate of the full screen: of about 1,300 compounds, about 750 (58%) were called active. Some of the results follow.

The target in this experiment is Sulfhydryl oxidase 1 (Homo sapiens) (UniProt O00391). Nature of the experiment: inhibition of human sulfhydryl oxidase QSOX1 – biochemical, ROS-Glo H2O2 luminescence, HTS, primary screen (AID 1347418). As to conditions: recombinant QSOX1, ROS-Glo H2O2 luminescence; at 12.5 µM; active compounds read high; active = any value above zero.
Sulfhydryl oxidase 1 (Homo sapiens), sequence (O00391 whole entry, looked up): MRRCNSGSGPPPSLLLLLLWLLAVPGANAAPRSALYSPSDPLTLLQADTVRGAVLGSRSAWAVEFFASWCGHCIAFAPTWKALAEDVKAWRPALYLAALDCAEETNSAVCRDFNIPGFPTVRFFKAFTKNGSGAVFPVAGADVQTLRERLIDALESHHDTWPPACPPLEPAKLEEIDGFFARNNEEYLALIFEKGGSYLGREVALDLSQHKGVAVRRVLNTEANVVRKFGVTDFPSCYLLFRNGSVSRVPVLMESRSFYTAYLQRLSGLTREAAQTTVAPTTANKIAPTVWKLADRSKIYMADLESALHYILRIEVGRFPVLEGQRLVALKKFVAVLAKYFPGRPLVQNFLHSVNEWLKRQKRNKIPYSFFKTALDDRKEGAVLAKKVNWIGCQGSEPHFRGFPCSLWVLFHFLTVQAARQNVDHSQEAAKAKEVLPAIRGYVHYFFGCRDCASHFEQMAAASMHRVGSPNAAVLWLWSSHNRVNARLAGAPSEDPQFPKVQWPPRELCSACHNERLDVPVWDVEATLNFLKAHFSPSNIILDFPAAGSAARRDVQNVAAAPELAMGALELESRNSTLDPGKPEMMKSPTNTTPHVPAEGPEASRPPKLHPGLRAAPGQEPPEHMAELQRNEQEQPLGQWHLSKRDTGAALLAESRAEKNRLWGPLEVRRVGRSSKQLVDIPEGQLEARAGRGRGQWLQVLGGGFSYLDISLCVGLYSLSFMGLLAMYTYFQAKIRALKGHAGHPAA
As a reminder, the inhibition is the drop in the measured response relative to a control, in per cent. As for `OC1(c2ccc(Cl)cc2)CCN(Cc2c[nH]c3ccccc23)CC1`, the inhibition was -1.5% (inactive).

With `CC(C)(C=O)Cc1cc(C(C)(C)C)c(O)c(C(C)(C)C)c1`, the inhibition was -0.1% (inactive).

`O=c1[nH]c(=O)n([C@H]2C[C@H](O)[C@@H](CO)O2)cc1/C=C/Br`: the inhibition was -4% (inactive).

Turning to `CC(C)C(=O)c1c(C(C)C)nn2ccccc12`, the inhibition was -4.2% (inactive).

In the case of `Oc1ccc2ccccc2c1SSc1c(O)ccc2ccccc12`, the inhibition was 34.9% (active).

Turning to `COc1cc(/C=C(\C#N)C(=O)Nc2nnc(C(F)(F)F)s2)ccc1OCc1ccc(C(F)(F)F)cc1C(F)(F)F`, the inhibition was 0.8% (active).

As for `COc1ccccc1N1CCN(CCCNc2c(C)c(=O)n(C)c(=O)n2C)CC1`, the inhibition is 7.4% (active).

As to `Cc1cc(Cn2cnc3c2C[C@@H](C(=O)O)N(C(=O)C(c2ccccc2)c2ccccc2)C3)ccc1N`, the inhibition is 0% (inactive).

As for `Cc1[nH]c(=O)c(C#N)cc1-c1ccncc1`, the inhibition is -3.2% (inactive).

Regarding `COc1ccc2c(c1OC)C(=O)O[C@@H]2[C@H]1c2c(cc3c(c2OC)OCO3)CCN1C`, the inhibition is -4.2% (inactive).

As for `Cn1cc(C(=O)OCC2CCN(CCNS(C)(=O)=O)CC2)c2ccccc21`, the inhibition was -2.2% (inactive).

For `O=C(O)CCC(=O)N1CCCC1C(=O)O` (centres undefined), the inhibition is 4.1% (active).

Turning to `O=C(O)CCCCCCCC(=O)O`, the inhibition is -1.7% (inactive).

As for `Cc1cn([C@H]2C[C@@H](N=[N+]=[N-])[C@@H](CO)O2)c(=O)[nH]c1=O`, the inhibition is 1.9% (active).

In the case of `CC#CCOC(=O)c1c(C)nc2sc3c(c2c1N)CCC(O)C3` (centres undefined), the inhibition is 1.6% (active).

With `Cc1cc(C(C)(C)C)c(O)c(C)c1CC1=NCCN1`, the inhibition was -1.4% (inactive).

Turning to `NCCS(=O)O`, the inhibition is -0.7% (inactive).

For `CN(C)CC/C=C1\c2ccccc2COc2ccccc21`, the inhibition was -3.1% (inactive).

For the molecule `Nc1ccc2c3c(cccc13)C(=O)NC2=O`, the inhibition is 7.4% (active).

As to `O=C1C(SCCO)=C(SCCO)C(=O)c2ccccc21`, the inhibition is -58.7% (inactive).

Regarding `CCC1(c2ccccc2)C(=O)NCNC1=O`, the inhibition is 2.4% (active).

Take `C#CCN1C(C)=C(C(=O)OC)C(c2cccc([N+](=O)[O-])c2)C(C(=O)OCC)=C1C` (centres undefined): the inhibition was -3% (inactive).

Take `CC(C)NCC(O)COc1ccc(COCCOC(C)C)cc1` (centres undefined): the inhibition is 3.9% (active).

As for `O=C1CC2(CCCC2)CC(=O)N1CCCCN1CCN(c2ncccn2)CC1`, the inhibition was 1.2% (active).

For the molecule `CCCC(CCC)C(=O)O`, the inhibition is -0.3% (inactive).

Turning to `OCCN1CCN(CCCN2c3ccccc3C=Cc3ccccc32)CC1`, the inhibition is 6.4% (active).

`CCN(CC)CC(=O)Nc1c(C)cccc1C`: the inhibition was -1.3% (inactive).

For the molecule `NCC(O)c1ccc(O)c(O)c1` (centres undefined), the inhibition is 7.1% (active).

With `CC(=O)O[C@H]1Cc2ccccc2N(C(N)=O)c2ccccc21`, the inhibition is 0.3% (active).

`CN(CC[C@@H](Oc1ccc(C(F)(F)F)cc1)c1ccccc1)CC(=O)O`: the inhibition was 6.8% (active).

`O=C1N(c2ccccc2)c2ccccc2C1(Cc1ccncc1)Cc1ccncc1`: the inhibition was -3.5% (inactive).

For `NC(CO)C(=O)NNCc1ccc(O)c(O)c1O` (centres undefined), the inhibition is 25.6% (active).

`O=c1cc(-c2ccccc2F)[nH]c2cc3c(cc12)OCO3`: the inhibition was 4.4% (active).

`N[C@H](C(=O)O)[C@H](Cc1ccccc1)C(=O)O`: the inhibition was 0.5% (active).

As for `O=C(O)[C@@H]1C[C@H](C(=O)O)N1`, the inhibition was -6.9% (inactive).

Take `Cc1[nH]c(=O)c(C#N)cc1-c1ccc2nccn2c1`: the inhibition is 7.1% (active).

Consider `FC(F)(F)c1ccccc1-n1ccnc1`, for which the inhibition is 4% (active).

Turning to `O=C1NC(=O)/C(=C/c2ccc(-c3ccc(F)cc3O)o2)S1`, the inhibition was 27.2% (active).

Regarding `c1cnc(N2CCN(Cc3ccc4c(c3)OCO4)CC2)nc1`, the inhibition is -0.2% (inactive).

As to `N=C(N)SCCc1ccc(CCSC(=N)N)cc1`, the inhibition is -2.2% (inactive).

As to `CC(C)Cc1ccc([C@H](C)C(=O)O)cc1`, the inhibition was -0.6% (inactive).

For the molecule `c1ccc(-c2ccccn2)nc1`, the inhibition is 7.3% (active).

Turning to `CC[C@H]1CN2CCc3cc(OC)c(OC)cc3[C@@H]2C[C@@H]1C[C@H]1NCCc2cc(OC)c(OC)cc21`, the inhibition was 1.7% (active).

Consider `O=c1oc(Cl)c(Cl)c2ccccc12`, for which the inhibition is -1.8% (inactive).

Turning to `CO[C@@]1(NC(=O)CSCC#N)C(=O)N2C(C(=O)O)=C(CSc3nnnn3C)CS[C@@H]21`, the inhibition is 0.7% (active).

Take `COC(=O)C1=C(C)NC(C)=C(C(=O)OC(C)(C)CN(C)CCC(c2ccccc2)c2ccccc2)C1c1cccc([N+](=O)[O-])c1` (centres undefined): the inhibition was -1.4% (inactive).

For `CCCCCCCCCCCCCCSCC(=O)O`, the inhibition was -7.6% (inactive).

Turning to `CCN(CC)CCCN(c1ccccc1)C1Cc2ccccc2C1`, the inhibition was 40.2% (active).

As for `COCC(=O)O[C@]1(CCN(C)CCCc2nc3ccccc3[nH]2)CCc2cc(F)ccc2[C@@H]1C(C)C`, the inhibition was -5.7% (inactive).

As to `O=C(C1CCCCC1)N1CC(=O)N2CCc3ccccc3C2C1` (centres undefined), the inhibition was 1.7% (active).

In the case of `CN(C)C(=O)/N=N/C(=O)N(C)C`, the inhibition was 8.2% (active).

As for `CN(C)CCCN1c2ccccc2Sc2ccc(Cl)cc21`, the inhibition is 39.2% (active).

In the case of `CCCCCCC(=O)OC1CC(C)(C)NC(C)(C)C1`, the inhibition was 1.1% (active).

For the molecule `Clc1cccc(Cl)c1NC1=NCCN1`, the inhibition was -1.9% (inactive).

For the molecule `O=P(O)(O)C(Cl)(Cl)P(=O)(O)O`, the inhibition was 5.2% (active).

As to `Oc1ccc(Cn2cc[nH]c2=S)cc1`, the inhibition was 5.9% (active).

For `CC(C)NCC(O)c1ccc(O)c(O)c1` (centres undefined), the inhibition was 4.8% (active) and 11.3% (active).

Regarding `COc1ccc2c(c1)CCC1C2CC[C@@]2(C)C1CC[C@@H]2NCCCCCCN1C(=O)CCC1=O` (some centres undefined), the inhibition was -2.7% (inactive).

For `O=c1[nH]c(=O)n([C@H]2C[C@H](O)[C@@H](CO)O2)cc1Br`, the inhibition was 2.6% (active).

For `CN(C)CCCN1c2ccccc2CCc2ccc(Cl)cc21`, the inhibition was 2.6% (active).

Consider `CC(C)Cc1ccc(C(C)C(=O)O)cc1` (centres undefined), for which the inhibition is 5.8% (active).

`CCCCNc1c(C(=O)OCC)c(C)nc2c1cnn2CC`: the inhibition was 3.5% (active).

Regarding `CC1CCN=C(N)S1` (centres undefined), the inhibition is -1.8% (inactive).

Consider `NC(=O)N1c2ccccc2C=Cc2ccccc21`, for which the inhibition was -1.4% (inactive).

For `CCN(CC)CCCC(C)Nc1ccnc2cc(Cl)ccc12` (centres undefined), the inhibition is -4.9% (inactive).

For the molecule `C=CCN1CCc2c(cc(O)c(O)c2Br)[C@@H](c2ccccc2)C1`, the inhibition was 26.8% (active).

`CC(Cc1ccc(O)c(O)c1)C(C)Cc1ccc(O)c(O)c1` (centres undefined): the inhibition was 45.8% (active).

As for `C=CC[C@H](N)C(=O)O`, the inhibition was 4.9% (active).

For the molecule `Nc1nc2ccc(OC(F)(F)F)cc2s1`, the inhibition is -3.9% (inactive).

Regarding `Oc1ccc(C2CNCCc3c2cc(O)c(O)c3Cl)cc1` (centres undefined), the inhibition was 30% (active).

For `CC(N)(Cc1ccc(O)cc1)C(=O)O` (centres undefined), the inhibition was 0% (inactive).

As to `O=C(O)/C=C/c1cnc[nH]1`, the inhibition was 1% (active).

As for `CC1(C)CCC2=C(O1)c1ccccc1C(=O)C2=O`, the inhibition is 40.5% (active).

`O=C(O)[C@@H]1C[C@@H](C(=O)O)N1`: the inhibition was -2.9% (inactive).

As to `CCN1C(=O)C=CC1=O`, the inhibition was -3.8% (inactive).

In the case of `N=c1ccn2c(n1)OC1C(O)[C@@H](CO)O[C@H]12` (some centres undefined), the inhibition was 7.2% (active).

With `CCC1C(=O)OCC1Cc1cncn1C` (centres undefined), the inhibition is 5.6% (active).

For `CN(C)CC[C@@H](c1ccc(Cl)cc1)c1ccccn1`, the inhibition was 0% (inactive).

`CC(C)(C)c1ccc(/C=C/C(=O)Nc2ccc3c(c2)OCCO3)cc1`: the inhibition is -1.6% (inactive).

Take `C[C@]12C[C@H](O)[C@H]3[C@@H](CCC4=CC(=O)CC[C@@]43C)[C@@H]1CC[C@@H]2C(=O)CO`: the inhibition is 1% (active).

On to `CCCCCCCCc1ccc(-c2ccc(C(=O)O)cc2)cc1`, for which the inhibition was -5.7% (inactive).

Consider `CC1(C)NC(=O)N(c2ccc([N+](=O)[O-])c(C(F)(F)F)c2)C1=O`, for which the inhibition was -0.4% (inactive).

As to `COc1ccc([C@@H]2Sc3ccccc3N(CCN(C)C)C(=O)[C@@H]2OC(C)=O)cc1`, the inhibition is -0.6% (inactive).

Consider `O=c1c(O)c(-c2cc(O)c(O)c(O)c2)oc2cc(O)cc(O)c12`, for which the inhibition is 25.8% (active).

`O=S(=O)(c1cccc2c(I)cccc12)N1CCCNCC1`: the inhibition is 8.3% (active).

Turning to `Clc1ccc(N2CCN(Cc3cc4ccccn4n3)CC2)cc1`, the inhibition is 21.7% (active).

As for `CCOC(=O)C(C)(C)Oc1ccc(Cl)cc1`, the inhibition is -1.7% (inactive).

On to `COC(=O)C1=CO[C@@H](O)[C@@H]2C(CO)=CC[C@H]12`, for which the inhibition is -3.2% (inactive).

With `Oc1cc2c(cc1O)C(c1ccccc1)CNCC2` (centres undefined), the inhibition was 5.7% (active).

For `OCCN1CCN(CCCN2c3ccccc3Sc3ccc(Cl)cc32)CC1`, the inhibition is 45.4% (active).

With `Nc1ncnc2c1ncn2[C@@H]1O[C@H](CO)[C@H](O)C1O` (some centres undefined), the inhibition was -0.5% (inactive).

`CC1=NS(=O)(=O)c2cc(Cl)ccc2N1`: the inhibition was -1.4% (inactive).

Turning to `COc1ccccc1N1CCN(CCCCNC(=O)c2ccc3ccccc3c2)CC1`, the inhibition was 12.2% (active).

In the case of `Cc1ccc([N+](=O)[O-])cc1S(=O)(=O)N(C)C`, the inhibition was 9.9% (active).

For the molecule `O=C(O)C1=CCNCC1`, the inhibition was -1.6% (inactive).

For the molecule `CCCCCCCCCC[Si](C)(C)CCC(=O)NC(Cc1ccc(C)cc1)c1ccccc1` (centres undefined), the inhibition was 0.6% (active).

Regarding `Clc1ccc2c(c1)C(N1CCNCC1)=Nc1ccccc1O2`, the inhibition was 2.5% (active).

As to `CCOC(=O)C(C)Oc1cccc2c(=O)n(CC(=O)Nc3ccc4c(c3)OCCO4)ccc12` (centres undefined), the inhibition was -3.2% (inactive).

On to `O=C(O)c1cc([N+](=O)[O-])ccc1NCCCc1ccccc1`, for which the inhibition is 2.3% (active).

Source of the values: PubChem BioAssay AID1347418 (Sanford-Burnham Center for Chemical Genomics, 2020).
